HTR5A ag ctr: HTR5A agonists in luminescence cell assay, primary screen, counter-screen for OPRM1-OPRD1 heterodimer agonist project, full-deck HTS | 5-hydroxytryptamine receptor 5A (Homo sapiens), P47898 | cell-based | activation, % at 9.3 µM | 340,000 tested, 0.61% active; in the data active = activation mostly above about 9.5%, no sharp cut-off; inactive = mostly below about 7.6%
MOR-DOR ag: agonists of OPRM1-OPRD1 heterodimerization, primary screen, cell-based, luminescence; cells; activation, % at 9.3 µM; 340,000 tested, 0.3% active; AID 504326, 2011; in the data active = activation above about 18%
Target sequence (P35372 whole entry, looked up): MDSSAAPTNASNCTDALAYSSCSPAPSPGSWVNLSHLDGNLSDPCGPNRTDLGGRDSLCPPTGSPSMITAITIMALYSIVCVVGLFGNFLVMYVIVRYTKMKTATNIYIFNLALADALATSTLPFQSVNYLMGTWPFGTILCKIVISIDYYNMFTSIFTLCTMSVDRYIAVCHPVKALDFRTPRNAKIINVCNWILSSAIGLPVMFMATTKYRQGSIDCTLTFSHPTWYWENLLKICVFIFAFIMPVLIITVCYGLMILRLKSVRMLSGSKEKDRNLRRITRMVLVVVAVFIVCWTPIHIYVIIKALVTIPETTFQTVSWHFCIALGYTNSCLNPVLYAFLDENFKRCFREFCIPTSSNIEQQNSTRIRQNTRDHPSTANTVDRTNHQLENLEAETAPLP
Target sequence (P41143 whole entry, looked up): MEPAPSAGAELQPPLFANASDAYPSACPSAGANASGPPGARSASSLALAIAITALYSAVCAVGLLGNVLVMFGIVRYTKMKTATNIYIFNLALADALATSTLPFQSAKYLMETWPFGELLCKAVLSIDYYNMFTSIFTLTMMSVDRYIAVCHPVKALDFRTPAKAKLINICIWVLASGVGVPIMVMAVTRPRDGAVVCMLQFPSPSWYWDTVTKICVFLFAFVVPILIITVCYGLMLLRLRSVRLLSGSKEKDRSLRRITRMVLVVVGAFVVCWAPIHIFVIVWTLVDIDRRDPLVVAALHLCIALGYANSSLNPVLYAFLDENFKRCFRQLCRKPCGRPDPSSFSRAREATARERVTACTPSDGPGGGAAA
MOR-DOR inv ag: inverse agonists of MOR-DOR heterodimerization, primary screen, cell-based, luminescence; Mu-type opioid receptor (Homo sapiens) + Delta-type opioid receptor (Homo sapiens), …; cell-based MOR-DOR heterodimer luminescence, inverse agonism; inhibition, % at 9.3 µM; 340,000 tested, 0.21% active; in the data active = inhibition above about 22%, passing the limit was not always enough
HTR5A inv ctr: HTR5A inverse agonists in luminescence cell assay, primary screen, counter-screen for OPRM1-OPRD1 heterodimer inverse agonist project, full-deck HTS. 5-hydroxytryptamine receptor 5A (Homo sapiens), P47898. HTR5A cell line, inverse agonism. inhibition, % at 9.3 µM. 340,000 tested, 0.083% active. AID 504634, 2011; in the data active = inhibition mostly above about 23%, no sharp cut-off; inactive = mostly below about 18%
A number is an active result. In the library only some 1.1% were active in any assay of this set; here they are far more common.

What do the screens show for `O=C(NCCc1c[nH]c2ccccc12)C(=O)NCC1OCCN1S(=O)(=O)c1ccc(F)cc1` (centres undefined)?
HTR5A ag ctr: inactive; MOR-DOR ag: inactive; MOR-DOR inv ag: inactive; HTR5A inv ctr: inactive

How did O=C(O)CCN1C(=O)C2C3C=CC(C2C1=O)C1C(=O)N(CCC(=O)O)C(=O)C31 (centres undefined) do in these assays?
HTR5A ag ctr: inactive; MOR-DOR ag: inactive; MOR-DOR inv ag: inactive; HTR5A inv ctr: inactive

Results for CC1(C(=O)OCC(=O)NCCNC(=O)COC(=O)C2(C)CC2(Cl)Cl)CC1(Cl)Cl (centres undefined) ?
HTR5A ag ctr: 12.0; MOR-DOR ag: inactive; MOR-DOR inv ag: inactive; HTR5A inv ctr: inactive

What do the screens show for `COc1ccc(-n2nnnc2-c2cccnc2)cc1`?
HTR5A ag ctr: 10; MOR-DOR ag: inactive; MOR-DOR inv ag: inactive; HTR5A inv ctr: inactive

What do the screens show for `CC(C)CC1(C)NC(=O)N(CC(=O)N2C(C)CCCC2C)C1=O` (centres undefined)?
HTR5A ag ctr: 13.1; MOR-DOR ag: inactive; MOR-DOR inv ag: inactive; HTR5A inv ctr: inactive

How did O=C(NCc1ccc(F)cc1)c1noc2c1CCCCC2 do in these assays?
HTR5A ag ctr: 14.2; MOR-DOR ag: inactive; MOR-DOR inv ag: inactive; HTR5A inv ctr: inactive

What do the screens show for `CCSc1nnc(NC(=O)c2cc(OC)c(OC)c(OC)c2)s1`?
HTR5A ag ctr: inactive; MOR-DOR ag: inactive; MOR-DOR inv ag: inactive; HTR5A inv ctr: inactive

What do the screens show for `CC(=O)N1CCN(S(=O)(=O)c2cccc(C(=O)OCc3ccc(C(C)(C)C)cc3)c2)CC1`?
HTR5A ag ctr: inactive; MOR-DOR ag: inactive; MOR-DOR inv ag: inactive; HTR5A inv ctr: inactive

What do the screens show for `CN(CC(=O)Nc1cccc(F)c1)C(=O)CCCc1c[nH]c2ccccc12`?
HTR5A ag ctr: inactive; MOR-DOR ag: inactive; MOR-DOR inv ag: inactive; HTR5A inv ctr: inactive

What do the screens show for `O=C(NC1CCCCC1)NC1(C(=O)NCCCN2CCOCC2)CCCCC1`?
HTR5A ag ctr: 11; MOR-DOR ag: inactive; MOR-DOR inv ag: inactive; HTR5A inv ctr: inactive

What do the screens show for `COc1ccc(Cl)cc1S(=O)(=O)n1ccnc1`?
HTR5A ag ctr: 9.2; MOR-DOR ag: inactive; MOR-DOR inv ag: inactive; HTR5A inv ctr: inactive

How did CCN(CC)CCOC(=O)C1(c2ccccc2)CCOCC1 do in these assays?
HTR5A ag ctr: 10.6; MOR-DOR ag: inactive; MOR-DOR inv ag: inactive; HTR5A inv ctr: inactive

Results for Cc1noc(C)c1C(=O)N(CC(=O)Nc1ccccc1Br)Cc1ccco1 ?
HTR5A ag ctr: inactive; MOR-DOR ag: inactive; MOR-DOR inv ag: inactive; HTR5A inv ctr: inactive

How did Cc1c(OCC(=O)N2CCC(C(=O)O)CC2)ccc2c1oc(=O)c1ccccc12 do in these assays?
HTR5A ag ctr: inactive; MOR-DOR ag: inactive; MOR-DOR inv ag: inactive; HTR5A inv ctr: inactive

Results for COc1cccc(F)c1C(C[N+](=O)[O-])c1c(N)n(C)c(=O)n(C)c1=O (centres undefined) ?
HTR5A ag ctr: inactive; MOR-DOR ag: inactive; MOR-DOR inv ag: inactive; HTR5A inv ctr: inactive

Results for CCN(CC)CCn1c2c(c(SCC(=O)Nc3ccccc3Cl)nc1=O)CCCC2 ?
HTR5A ag ctr: inactive; MOR-DOR ag: inactive; MOR-DOR inv ag: inactive; HTR5A inv ctr: inactive

Results for O=C(CCS(=O)(=O)c1ccccc1)N1CCOCC1 ?
HTR5A ag ctr: inactive; MOR-DOR ag: inactive; MOR-DOR inv ag: inactive; HTR5A inv ctr: inactive

How did Cc1cccc(Nc2nc(CC(=O)O)cs2)c1 do in these assays?
HTR5A ag ctr: 11.3; MOR-DOR ag: inactive; MOR-DOR inv ag: inactive; HTR5A inv ctr: inactive

How did CN(C)CCNC(=O)c1cc2c(s1)-c1ccc(Cl)cc1SC2 do in these assays?
HTR5A ag ctr: 51; MOR-DOR ag: 38; MOR-DOR inv ag: inactive; HTR5A inv ctr: inactive

Results for O=C(COC(=O)c1ccncc1)Nc1ccccc1 ?
HTR5A ag ctr: 12; MOR-DOR ag: inactive; MOR-DOR inv ag: inactive; HTR5A inv ctr: inactive

How did Cc1ccc(S(=O)(=O)N2CCCCC2C(=O)N(C)c2ccccc2)cc1 (centres undefined) do in these assays?
HTR5A ag ctr: inactive; MOR-DOR ag: inactive; MOR-DOR inv ag: inactive; HTR5A inv ctr: inactive

What do the screens show for `CCCCCOC(=O)Cn1c(=O)oc2ccccc21`?
HTR5A ag ctr: inactive; MOR-DOR ag: inactive; MOR-DOR inv ag: inactive; HTR5A inv ctr: inactive

What do the screens show for `O=S(=O)(c1cc(Cl)ccc1Cl)N1CCN(c2ccccn2)CC1`?
HTR5A ag ctr: inactive; MOR-DOR ag: inactive; MOR-DOR inv ag: inactive; HTR5A inv ctr: inactive

What do the screens show for `O=C(Nc1ccccc1Cl)NC1(C(=O)NCCCN2CCOCC2)CCCCC1`?
HTR5A ag ctr: inactive; MOR-DOR ag: inactive; MOR-DOR inv ag: inactive; HTR5A inv ctr: inactive

What do the screens show for `COC(=O)CCC(=O)OC1(C)C(=O)C2=CN(C3CC3)C(c3ccc(OC)cc3)=CC2=C(Br)C1=O` (centres undefined)?
HTR5A ag ctr: 9.4; MOR-DOR ag: inactive; MOR-DOR inv ag: inactive; HTR5A inv ctr: inactive

Results for Cc1cc(C)c(C)c(S(=O)(=O)N2CCN(C(=O)CNC(=O)c3ccco3)CC2)c1C ?
HTR5A ag ctr: 14; MOR-DOR ag: inactive; MOR-DOR inv ag: inactive; HTR5A inv ctr: inactive

How did S=c1[nH]c(-c2ccccc2)cs1 do in these assays?
HTR5A ag ctr: 10.2; MOR-DOR ag: inactive; MOR-DOR inv ag: inactive; HTR5A inv ctr: inactive

What do the screens show for `O=C1NC(=Nc2ccccc2)c2ccc([N+](=O)[O-])cc21`?
HTR5A ag ctr: inactive; MOR-DOR ag: inactive; MOR-DOR inv ag: inactive; HTR5A inv ctr: inactive

How did CCC(CN(C)C)Oc1cc(NCc2ccccc2)c2ncn(C(C)C)c2c1 (centres undefined) do in these assays?
HTR5A ag ctr: 21; MOR-DOR ag: 24; MOR-DOR inv ag: inactive; HTR5A inv ctr: inactive

What do the screens show for `CC(C)c1cc(C(=O)N2CCCC(N3CCN(c4ccc(F)cc4)CC3)C2)n(C)n1` (centres undefined)?
HTR5A ag ctr: 10; MOR-DOR ag: inactive; MOR-DOR inv ag: inactive; HTR5A inv ctr: inactive

Results for CC(C)(C)C1CCC(=NNC(=O)c2cc3c(s2)CCCC3)CC1 (centres undefined) ?
HTR5A ag ctr: inactive; MOR-DOR ag: inactive; MOR-DOR inv ag: inactive; HTR5A inv ctr: inactive

How did COc1cccc(N(C(=O)CCl)C(C(=O)NCCc2ccccc2)c2cccs2)c1 (centres undefined) do in these assays?
HTR5A ag ctr: 61; MOR-DOR ag: 68; MOR-DOR inv ag: inactive; HTR5A inv ctr: inactive

What do the screens show for `S=c1nc2ccccc2c2nc(-c3ccccc3)[nH]n12`?
HTR5A ag ctr: 9.2; MOR-DOR ag: inactive; MOR-DOR inv ag: inactive; HTR5A inv ctr: inactive

How did Cc1cccc(CC2S/C(=N/N=C/c3ccco3)N(c3ccccc3)C2=O)c1 (centres undefined) do in these assays?
HTR5A ag ctr: 14; MOR-DOR ag: inactive; MOR-DOR inv ag: inactive; HTR5A inv ctr: inactive

What do the screens show for `CCOc1ccccc1N=CC1=C(O)CC(c2ccccc2)CC1=O` (centres undefined)?
HTR5A ag ctr: 12.6; MOR-DOR ag: inactive; MOR-DOR inv ag: inactive; HTR5A inv ctr: inactive

Results for NC(=O)/C=C/C(=O)Nc1ccc(Cl)cc1 ?
HTR5A ag ctr: inactive; MOR-DOR ag: inactive; MOR-DOR inv ag: inactive; HTR5A inv ctr: inactive

Results for Cc1cc(C)n(-c2ccc(C(=O)NC(C)C)cc2)n1 ?
HTR5A ag ctr: inactive; MOR-DOR ag: inactive; MOR-DOR inv ag: inactive; HTR5A inv ctr: inactive

Screening data: PubChem, The Scripps Research Institute Molecular Screening Center
